Where a name gives a salt, the structure may show the parent alone.
System: Saccharomyces cerevisiae BY4741 SeMeCo community
Experiment: z-score of subpopulation abundance vs DMSO median, subpopulation auxotrophic for HU; higher = larger share of this subpopulation than in DMSO controls
Conditions: 10 µM; 24 h; SM minimal medium; subpopulation (auxotrophy): HU
Procedure, shortened: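 A Saccharomyces cerevisiae BY4741 community carried four plasmids, each restoring one auxotrophy and encoding a distinct fluorescent protein. It was pre-grown overnight to OD600 1.0, diluted to 0.3, and 70 µl was added to 384-well plates acoustically predosed with library drugs (10 µM final), then grown 24 h in minimal SM medium. Cells were paraformaldehyde-fixed and imaged by automated confocal microscopy, with single-auxotroph fluorescent strains setting thresholds and autofluorescence correction. Each subpopulation's abundance was scored as a z-score against the vehicle-well median.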

SMILES	z-score of subpopulation abundance
CCCCCOc1ccc(-c2ccc(-c3ccc(C(=O)N[C@H]4C[C@@H](O)[C@@H](O)NC(=O)[C@@H]5[C@@H](O)[C@@H](C)CN5C(=O)[C@H]([C@@H](C)O)NC(=O)[C@H]([C@H](O)[C@@H](O)c5ccc(O)cc5)NC(=O)[C@@H]5C[C@@H](O)CN5C(=O)[C@H]([C@@H](C)O)NC4=O)cc3)cc2)cc1	17.2
Cc1ccnc(NS(=O)(=O)c2ccc(N)cc2)n1 [Sulfamerazine]	-0.3
C[C@@H]1[C@H](O)[C@@H](C)/C=C/C=C/C=C/C=C/C=C/C=C/C=C/[C@H](O[C@@H]2O[C@H](C)[C@@H](O)[C@H](N)[C@@H]2O)C[C@@H]2O[C@](O)(C[C@@H](O)C[C@@H](O)[C@H](O)CC[C@@H](O)C[C@@H](O)CC(=O)O[C@H]1C)C[C@H](O)[C@H]2C(=O)O [Amphotericin B]	10.5
CO/N=C(\C(=O)N[C@@H]1C(=O)N2C(C(=O)O)=CCS[C@H]12)c1csc(N)n1 [Ceftizoxime sodium]	-0.68
COC1C(O)CC(=O)OC(C)CC=CC=CC(OC2CCC(N(C)C)C(C)O2)C(C)CC(CC=O)C1OC1OC(C)C(OC2CC(C)(O)C(O)C(C)O2)C(N(C)C)C1O (stereo not given) [Spiramycin]	0.31
CC(C)(O/N=C(\C(=O)N[C@@H]1C(=O)N2C(C(=O)[O-])=C(C[n+]3ccccc3)CS[C@H]12)c1csc(N)n1)C(=O)O [Ceftazidime]	0.43
C[C@@H]1C/C=C/C=C/C=C/C=C/[C@H](O[C@@H]2O[C@H](C)[C@@H](O)[C@H](N)[C@@H]2O)C[C@@H]2O[C@](O)(C[C@@H](O)C[C@H]3O[C@@H]3/C=C/C(=O)O1)C[C@H](O)[C@H]2C(=O)O [Natamycin]	33.6
COCCCN1CCC(NC(=O)c2cc(Cl)c(N)c3c2OCC3)CC1 [Prucalopride]	0.16
CCCSc1ccc2[nH]c(NC(=O)OC)nc2c1 [Albendazole]	-0.61
CN(C)CCN1C(=O)c2cccc3cc(N)cc(c23)C1=O [Amonafide]	-0.59
CCOC(=O)C1=C(COCCN)NC(C)=C(C(=O)OC)C1c1ccccc1Cl (stereo not given) [Amlodipine Besylate]	-7.3
CC(C)(C)C(=O)C(Oc1ccc(Cl)cc1)n1ccnc1 (stereo not given) [Climbazole]	4.67
COc1cc(N)c(Cl)cc1C(=O)NC1CCN(CCCOc2ccc(F)cc2)CC1OC (stereo not given) [Cisapride]	-0.01
COc1ccc2[nH]c([S+]([O-])Cc3ncc(C)c(OC)c3C)nc2c1 (stereo not given) [Omeprazole]	0.46
O=C1CCc2cc(OCCCCc3nnnn3C3CCCCC3)ccc2N1 [Cilostazol]	-0.16
O=c1ccn(C2CC(O)C(CO)O2)c(=O)[nH]1 (stereo not given) [2-deoxyuridine]	-1.08
NC12CC3CC(CC(C3)C1)C2 [Amantadine HCl]	-0.11
CO/N=C(\C(=O)N[C@@H]1C(=O)N2C(C(=O)OCOC(=O)C(C)(C)C)=C(/C=C\c3scnc3C)CS[C@H]12)c1csc(N)n1 [Cefditoren Pivoxil]	-0.64

SMILES	z-score of subpopulation abundance
O=C1c2cccc3c2[C@H](CCC3)CN1[C@@H]1CN2CCC1CC2 [Palonosetron HCl]	0.33
CCCOc1ccc2[nH]c(NC(=O)OC)nc2c1 [Oxibendazole]	0.92
C[C@]12CC[C@@H]3c4ccc(O)cc4CC[C@H]3[C@@H]1CC[C@@H]2OC(=O)CCC1CCCC1 [Estradiol Cypionate]	0.6
COc1ccc2c(c1)c(CC(=O)O)c(C)n2C(=O)c1ccc(Cl)cc1 [Indomethacin]	-0.04
O=C(O)Cc1ccccc1Nc1c(Cl)cccc1Cl [Diclofenac Diethylamine]	-1.85
C[C@@H](O)[C@H]1C(=O)N2C(C(=O)OCOC(=O)C(C)(C)C)=C(SC3CN(C4=NCCS4)C3)[C@H](C)[C@H]12 [Tebipenem Pivoxil]	-0.03
COC(=O)C1=C(C)NC(C)=C(C(=O)OCC(C)C)C1c1ccccc1[N+](=O)[O-] (stereo not given) [Nisoldipine]	0.04
NC(=O)Cc1cccc(C(=O)c2ccccc2)c1N [Nepafenac]	-1.05
CN1C2CCCC1CC(NC(=O)c1nn(C)c3ccccc13)C2 (stereo not given) [Granisetron]	-0.71
CN(C)C[C@@H]1CCn2cc(c3ccccc32)C2=C(C(=O)NC2=O)c2cn(c3ccccc23)CCO1	-0.03
Cc1ccc(Sc2ccccc2N2CCNCC2)c(C)c1	-0.76
CN(C)CCCN1c2ccccc2Sc2ccccc21 [Promazine hydrochloride]	-0.69
CN(C)CCn1nnnc1SCC1=C(C(=O)O)N2C(=O)[C@@H](NC(=O)Cc3csc(N)n3)[C@H]2SC1 [Cefotiam hydrochloride]	0.76
CN(C)CC(c1ccc(O)cc1)C1(O)CCCCC1 (stereo not given) [Desvenlafaxine]	-0.26
Cc1ncc([N+](=O)[O-])n1CCOC(=O)c1ccccc1 [Metronidazole Benzoate]	-1
O=C1C(CC[S+]([O-])c2ccccc2)C(=O)N(c2ccccc2)N1c1ccccc1 (racemic) [(+/-)-Sulfinpyrazone]	-0.49
COc1ccccc1OCC(O)CN1CCN(CC(=O)Nc2c(C)cccc2C)CC1 (stereo not given) [Ranolazine 2HCl]	-0.09
